Source: the supplement of paper PMC6555819

System: PPARg:RXRa 30nM:10nM, anti-RXR (NR concentration 30 nM, RXRa partner concentration 10 nM)
Experiment: PBM binding z-score (relative to random genomic background probes); higher = stronger binding; sequences stand for … in GC…GCGATTGACAGCGTAGAATGAAGG
How it was run: (§1)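 Ligand-free nuclear receptor dimers were applied to custom Agilent 4×180K protein-binding microarrays whose double-stranded probes carried direct-repeat seeds, single-nucleotide variants, half-site ablations and random human genomic background sequences in 34-nt variable regions. Incubation lasted 1 h. Binding z-scores were computed against the random background probes from regression-normalized fluorescence.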

Row | Sequence | PBM binding z-score
1 | GCTAGTTGGTCAGTAAATGGTCACACACCGGTCG | -0.52
2 | AGCTCTAGGTAAAAGTTCAGTGAATCCCGAGGAT | 6.13
3 | TAGCCTAGGTCATTCAGGGGCCAGTATGGAAAGC | 0.204
4 | TAGCCTAGGTCATAGGCCAGTATACCACGCGAAC | 2.36
5 | CAATCTAGGTCAAAGGTCAAAGTCGAGCCAACCA | 12.9
6 | AGACAAAGTTCAGGACGAGGTAACGTAAAGCACG | 1
7 | CCTGCTAGTTCATGGTCAGCTAATCTACAGTATG | -0.124
8 | TCTCGGAGGACACGAAAAGTCAGAGCTCGACATC | 2.15
9 | TGACTGAGGTTAAAGATCAGGGAACGTGGCGTCG | 2.03
10 | TATACAGGGTCTAAGGCCAGAGTACGAATGTCGA | 0.951
11 | ATCTGTAGGTTATCGGGTCATTCAGTTTGCGCAT | 1.41
12 | GCTGCTCGGTCAACTGATGGTCAGCTAAAGCTCG | -0.686
13 | CCTTACAGGTCACGAGGTTATAGCACGACGAGCG | 3.71
14 | GCTGCTAGGTCGACTGATGGTCAGCTAAAGCTCG | -0.591
15 | TAGCCTAAGTCATGGGCCAGTATACCACGCGAAC | -0.251
16 | CAAACTAGGTCAAAGGTCAAAGCCGAGCCAACCA | 13.6
17 | TCTAGTTGGTCAAAGGCCACACACTCGAAATGCG | 6.34
18 | AGATTGAGGTTACCAAAGATCAGGGAAACGCTTG | 0.623
19 | CCTAGCAGGCCACGGTCACTCAAGCATTTCGCTT | -0.777
20 | AGAATGAGGTTACCAGAGATCAGGGAAACGCTTG | 0.897

Row | Sequence | PBM binding z-score
21 | CCTACTGGGCCAATGTCATTGATCAGTCAAAGCA | -0.129
22 | CCTACTGGGCCAACAAGGTCATTGATGCCGATAA | 0.856
23 | CCTACTGGGCGATTCAGAGGTCATTGATCATATG | 0.13
24 | CGTCCAACGTCAGCAGGTCAGTGAAAGCGACGTG | -0.755
25 | GGTACGAGGGCAAAGTTGATAGCATCTGTCGACG | 4.16
26 | CCTAGTTGGTCAAGGTCTCACACGCTATAGGTAC | 0.321
27 | ATATGTAGGTTACATCCGGGTCTTTCAGGCTATG | 1.55
28 | AGTCAAAGTTCAGTAGGTAACGTAAGATTCAGCT | 2.18
29 | CAAACTAGGTCACGAAAGGTCAAATTCGAATGAC | 7.21
30 | CATACAGGGTAAGCTAGGCCAGAGTAGGGACGGC | -0.335
31 | CCTGCTAGTTCAATGGTCAGCTAAAGCAGCTCGC | -0.764
32 | CCTAGTTGGTCAGGTGGTCACACACCGGATATGA | 0.231
33 | TAGCCTAGGTCATTGGACCAGTATAGTACGCATC | 1.04
34 | CCTGCTAGGTCAATGGTCAGCTAAAGCAGCTCGC | 3.2
35 | GCTGCTAGGTCAACTGATGGTCAGCTAGAGCTCG | 0.27
36 | ATCGAAAGGTGGACGAGGTGAGTATACACCGTTT | 0.356
37 | CCCGCTAGGTCATGGTCAGCTAATCTACAGTATG | 0.967
38 | CCAGACAGGTGAAAGGTAACTCACTCTGGTACGC | 4.21
39 | CCTAGCAGACCAATCTGGGTCACTCAAGGCTTGA | 0.195

System: PPARg:RXRa 90nM:30nM, anti-RXR (NR concentration 90 nM, RXRa partner concentration 30 nM)
Experiment: as above
How it was run: as §1

Row | Sequence | PBM binding z-score
40 | GCTAGTTGGTCAGTAAATGGTCACACACCGGTCG | -0.282
41 | AGCTCTAGGTAAAAGTTCAGTGAATCCCGAGGAT | 7.9
42 | TAGCCTAGGTCATTCAGGGGCCAGTATGGAAAGC | 1.74
43 | TAGCCTAGGTCATAGGCCAGTATACCACGCGAAC | 4.03
44 | CAATCTAGGTCAAAGGTCAAAGTCGAGCCAACCA | 13.1
45 | AGACAAAGTTCAGGACGAGGTAACGTAAAGCACG | 1.97
46 | CCTGCTAGTTCATGGTCAGCTAATCTACAGTATG | -0.29
47 | TCTCGGAGGACACGAAAAGTCAGAGCTCGACATC | 1.59
48 | TGACTGAGGTTAAAGATCAGGGAACGTGGCGTCG | 3.59
49 | TATACAGGGTCTAAGGCCAGAGTACGAATGTCGA | 1.51
50 | ATCTGTAGGTTATCGGGTCATTCAGTTTGCGCAT | 3.37
51 | GCTGCTCGGTCAACTGATGGTCAGCTAAAGCTCG | -0.163
52 | CCTTACAGGTCACGAGGTTATAGCACGACGAGCG | 5.37
53 | GCTGCTAGGTCGACTGATGGTCAGCTAAAGCTCG | -0.382
54 | TAGCCTAAGTCATGGGCCAGTATACCACGCGAAC | 0.254
55 | CAAACTAGGTCAAAGGTCAAAGCCGAGCCAACCA | 13
56 | TCTAGTTGGTCAAAGGCCACACACTCGAAATGCG | 7.68
57 | AGATTGAGGTTACCAAAGATCAGGGAAACGCTTG | 1.49
58 | CCTAGCAGGCCACGGTCACTCAAGCATTTCGCTT | -0.122
59 | AGAATGAGGTTACCAGAGATCAGGGAAACGCTTG | 1.85

Row | Sequence | PBM binding z-score
60 | CCTACTGGGCCAATGTCATTGATCAGTCAAAGCA | 0.12
61 | CCTACTGGGCCAACAAGGTCATTGATGCCGATAA | 2.31
62 | CCTACTGGGCGATTCAGAGGTCATTGATCATATG | 0.99
63 | CGTCCAACGTCAGCAGGTCAGTGAAAGCGACGTG | -0.842
64 | GGTACGAGGGCAAAGTTGATAGCATCTGTCGACG | 6.02
65 | CCTAGTTGGTCAAGGTCTCACACGCTATAGGTAC | 0.561
66 | ATATGTAGGTTACATCCGGGTCTTTCAGGCTATG | 3.34
67 | AGTCAAAGTTCAGTAGGTAACGTAAGATTCAGCT | 4.2
68 | CAAACTAGGTCACGAAAGGTCAAATTCGAATGAC | 8.47
69 | CATACAGGGTAAGCTAGGCCAGAGTAGGGACGGC | -0.43
70 | CCTGCTAGTTCAATGGTCAGCTAAAGCAGCTCGC | -0.0476
71 | CCTAGTTGGTCAGGTGGTCACACACCGGATATGA | 0.655
72 | TAGCCTAGGTCATTGGACCAGTATAGTACGCATC | 2.07
73 | CCTGCTAGGTCAATGGTCAGCTAAAGCAGCTCGC | 5.15
74 | GCTGCTAGGTCAACTGATGGTCAGCTAGAGCTCG | 2.01
75 | ATCGAAAGGTGGACGAGGTGAGTATACACCGTTT | 0.402
76 | CCCGCTAGGTCATGGTCAGCTAATCTACAGTATG | 1.94
77 | CCAGACAGGTGAAAGGTAACTCACTCTGGTACGC | 6.66
78 | CCTAGCAGACCAATCTGGGTCACTCAAGGCTTGA | 1.21
